Results from PubChem BioAssay (EPA / NIEHS).
Where a structure was tested more than once in an assay, its records may differ in their call. The source made the active and inactive calls. How the source made its calls: active means hit-call score of the fitted dose curve at least 0.9, where 1 is the maximum; inactive means score below 0.9.

read-out: Glutamate-cysteine ligase regulatory (GCLM), GCLM (gene 2730); test: LTEA_HepaRG_GCLM: Life Technologies and Expression Analysis (LTEA) Assay for Glutamate-cysteine ligase regulatory (GCLM) using HepaRG (AID 2283500); settings: mRNA level, 48 h; actives raise or lower the signal
Protocol: LTEA_HepaRG is a cell based, multiplexed-readout assay that uses HepaRG, a human liver cell line, with measurements taken at 48 hours after chemical dosing on a 96-well plate.LTEA_HepaRG_GCLM is one of 102 assay component(s) measured in the LTEA HepaRG cell culture assay. It is a marker of Cell proliferation, survival, death.Data from the assay component LTEA_HepaRG_GCLM was analyzed into 1 endpoint. This assay endpoint, LTEA_HepaRG_GCLM, was analyzed with bidirectional fitting relative to DMSO as the negative control and baseline of activity. Using a type of inducible reporter, measures of mRNA induction for gain or loss-of-signal activity can be used to understand regulation of transcription factor activity. To generalize the intended target to other relatable targets, this assay endpoint is annotated to the ligase intended target family, where the subfamily is C-N ligase.
A total of 1060 chemcials from the ToxCast library were tested in eight-point concentration-response experiments. Cell culture and cytotoxicity assays were conducted at Thermo Fisher Scientific's Custom Services facility (Madison, WI). A single lot of human HepaRG cells (Thermo Fisher Scientific, Frederick, MD) was used for the cell culture experiments. 96-well format collagen type I coated plates of human HepaRG cells were prepared using established methods. Briefly, cryopreserved HepaRG cells were thawed, plated at a density of approximately 100,000 cells/well in HepaRG Thaw, Plate, and General Purpose media (HPRG770, Thermo Fisher Scientific), and incubated for 48 hours. 0.5% DMSO was selected as vehicle control to balance the requisite need of DMSO in HepaRG cultures to maintain differentiation (for example, baseline metabolism, proportions of hepatocytes vs. cholangiocytes), while enabling further hepatic receptor pathway activation (for example, PXR and CAR) in response to chemical exposure. 48 hours after plating, the culture medium was replaced with HepaRG Serum-Free Incudtion Media. Cells were exposed to each test chemical in duplicate and maintained in CO2 incubators for another 48 hours. Chemical plates were thawed to room temperature and 200x concentrations of treatment groups were prepared. 8-point conentration-reponse curves were made with the highest exposure at 100 uM, followed by half-log dilutions, all in 0.5% DMSO. Each test plate contained variouse controls, induction positive controls (1mM phenobarbital), cytotoxicity positive controls ([…] aflatoxin B1), vehicle controls (0.5% DMSO), and total lysis controls (0.5% DMSO). Cell morphology images were taken using an Essen IncuCyte FLR automated microscope, with six 96-well plates imaged in about 24 minutes. Images were captured and exported and JPEG files. Spent culture media was transfered to black-well plates for the LDH assay, and remaining media was sorted at -80 C for later use. Cells were treated with RLT buffer and frozen until shipped for gene expression analysis. Total RNA was isolated from the cell suspension in 75 uL of Buffer RLT (Qiagen, Germantown, MD 20874) by Quintiles/Expression Analysis (Durham, NC) using a custom isolation procedure. Total RNA from each plate well was transferred to a preamplification plate. Fluidigm's 96.96 Dynamic ArrayTM (Fluidigm, Amsterdam, the Netherlands) technology was used for gene expression analyses by quantitative reverse transcription polymerase chain reaction (qRT-PCR, performed by Quintiles/Expression Analysis, Durham, NC)89. Standard TaqManTM Assays (Applied Biosystems/ThermoFisher Scientific, Foster City, CA) were used to assess the expression of 93 genes selected based on their selectivity and sensitivity to important hepatic receptors known to be modulated by environmental chemicals; importance in human hepatocyte functionality; and hepatotoxicity. […]

SMILES	outcome	AC50
CC(C)N(C(=O)COc1nnc(C(F)(F)F)s1)c1ccc(F)cc1	inactive	–
O=C(NC(=O)c1c(F)cccc1F)Nc1ccc(OC(F)(F)C(F)OC(F)(F)F)c(Cl)c1 (stereo not given)	inactive	–
O=S(=O)(O)C(F)(F)C(F)(F)C(F)(F)C(F)(F)C(F)(F)C(F)(F)C(F)(F)C(F)(F)F	inactive	–
Oc1cc(Cl)ccc1Oc1ccc(Cl)cc1Cl	inactive	89.6 µM (active)
COP(=S)(OC)Oc1ccc(SC)c(C)c1	–	0.244 µM (active)
CCC(C)Nc1c([N+](=O)[O-])cc(C(C)(C)C)cc1[N+](=O)[O-] (stereo not given)	inactive	–
N#CN	inactive	–
O=[N+]([O-])c1c(Cl)c(Cl)c(Cl)c(Cl)c1Cl	inactive	–
CNC(=O)Oc1ccccc1OC(C)C	inactive	–
Cc1[nH]c(=O)n(C(C)(C)C)c(=O)c1Cl	inactive	–
N#Cc1c(Cl)c(Cl)c(Cl)c(C#N)c1Cl	inactive	–
CC1(c2ccc(Oc3ccccc3)cc2)OC(=O)N(Nc2ccccc2)C1=O (stereo not given)	–	9.75 µM (active)
O=S1OCC2C(CO1)C1(Cl)C(Cl)=C(Cl)C2(Cl)C1(Cl)Cl (stereo not given)	–	50 µM (active)
CCN(CC)C(=O)SCc1ccc(Cl)cc1	inactive	–
CNC(=O)/C=C(\C)OP(=O)(OC)OC	inactive	–
CCCN(CCC)c1c([N+](=O)[O-])cc(C(F)(F)F)cc1[N+](=O)[O-]	inactive	–
CC1(C)C(C=C(Cl)Cl)C1C(=O)OC(C#N)c1ccc(F)c(Oc2ccccc2)c1 (stereo not given)	inactive	–
O=[N+]([O-])/N=C1\NCCN1Cc1ccc(Cl)nc1	inactive	–
CC[C@H](C)[C@H]1O[C@]2(C=C[C@@H]1C)C[C@@H]1C[C@@H](C/C=C(\C)[C@@H](O[C@H]3C[C@H](OC)[C@@H](O[C@H]4C[C@H](OC)[C@@H](O)[C@H](C)O4)[C@H](C)O3)[C@@H](C)/C=C/C=C3\CO[C@@H]4[C@H](O)C(C)=C[C@@H](C(=O)O1)[C@]34O)O2 (tested in a mixture with another compound)	–	7.66 µM (active)
CC(C)(C)C(O)/C(=C\c1ccc(Cl)cc1Cl)n1cncn1 (stereo not given)	inactive	–

SMILES	outcome	AC50
CNC(=O)Oc1cccc(N=CN(C)C)c1	inactive	–
COP(=S)(OC)Oc1ccc([N+](=O)[O-])cc1	inactive	–
CCC(C)(NC(=O)c1cc(Cl)c(C)c(Cl)c1)C(=O)CCl (stereo not given)	inactive	–
OCCOc1ccccc1	inactive	–
O=C(O)CCCOc1ccc(Cl)cc1Cl	inactive	–
CCOC1Oc2ccc(OS(C)(=O)=O)cc2C1(C)C (stereo not given)	–	81.8 µM (active)
O=C(O)C(F)(F)C(F)(F)C(F)(F)C(F)(F)C(F)(F)C(F)(F)C(F)(F)F	inactive	–
O=C(O)COc1ccc(Cl)cc1Cl	inactive	–
COP(=O)(OC)OC=C(Cl)Cl	inactive	–
CN1CSC(=S)N(C)C1	inactive	–
CC(C)(C)C(O)C(Oc1ccc(Cl)cc1)n1cncn1 (stereo not given)	inactive	–
Oc1ccc(Cl)cc1Cc1ccccc1	inactive	–
O=C1c2ccccc2C(=O)N1SC(Cl)(Cl)Cl	inactive	–
Clc1ccccc1-c1nnc(-c2ccccc2Cl)nn1	–	23 µM (active)
CC(C)OC(=O)Nc1cccc(Cl)c1	inactive	–
C[C@H]1[C@H](c2ccc(Cl)cc2)SC(=O)N1C(=O)NC1CCCCC1	–	73.5 µM (active)
CCCN(CCOc1c(Cl)cc(Cl)cc1Cl)C(=O)n1ccnc1	–	13.4 µM (active)
ClC1C(Cl)C(Cl)C(Cl)C(Cl)C1Cl (stereo not given)	inactive	–
O=C(Nc1ccccc1)Nc1cnns1	–	80.3 µM (active)
